{"source": "PubChem BioAssay (NCATS)", "note": "Results filed as inconclusive are left out. The source made the active and inactive calls. The call rests on the fitted dose curve; in most records, active means well fitted inhibition curve with a large enough effect; inconclusive means small, poorly fitted or top-dose-only effect; inactive means flat fitted curve, though single readings scatter. Peptide text beside a SMILES is read from it."}
{"system": "CRL-7250", "assay": "qHTS assay to identify novel small-molecules to repurpose for Merkel cell carcinoma treatment (AID 1296009); further: nearly all actives have a fitted effect of over 60% in size", "conditions": "MCC and control cell lines, CellTiter-Glo viability, 72 h; at 44.8 µM (top of the series) unless noted", "outline": "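CellTiter-Glo luminescence after 72 hr compound exposure at 37 degree celsius gave cell viability. Libraries NPC and MIPE were run as 8- and 11-point dose responses; RLUs normalized to DMSO (negative) and no-cell (cytotoxicity) controls.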"}
{"smiles": "CCCCCCCCCCCCCCCCCC(=O)OCC(O)CO", "note": "(configuration not stated)", "outcome": "inactive"}
{"smiles": "Cc1ccccc1OCC(O)CO", "note": "(configuration not stated)", "outcome": "inactive"}
{"smiles": "CCN(CC)CCNC(=O)c1ccc(N)cc1", "outcome": "inactive"}
{"smiles": "CC[C@]12CCCN3CCc4c(n(c5ccccc45)[C@@](O)(C(=O)OC)C1)[C@@H]32", "outcome": "inactive"}
{"smiles": "O=C1NCC2(CCN(CCc3ccccc3)CC2)O1", "outcome": "inactive"}
{"smiles": "Oc1ccccc1-c1nnco1", "outcome": "inactive"}
{"smiles": "COc1c2occc2c(OC)c2c(=O)cc(C)oc12", "outcome": "inactive"}
{"smiles": "O=C(NCC1CCCCN1)c1cc(OCC(F)(F)F)ccc1OCC(F)(F)F", "note": "(configuration not stated)", "outcome": "inactive"}
{"smiles": "CCC(C(=O)OCCN(CC)CC)c1ccccc1", "note": "(configuration not stated)", "outcome": "inactive"}
{"smiles": "CC(N=C(NC#N)Nc1ccncc1)C(C)(C)C", "note": "(configuration not stated)", "outcome": "inactive"}
{"smiles": "COc1ccc(C2CNC(=O)C2)cc1OC1CCCC1", "note": "(configuration not stated)", "outcome": "inactive"}
{"smiles": "NC(CS)C(=O)O", "note": "(configuration not stated)", "outcome": "inactive"}
{"smiles": "CC(C(=O)O)c1ccc(C(=O)c2ccccc2)s1", "note": "(configuration not stated)", "outcome": "inactive"}
{"smiles": "O=C1CN(/N=C/c2ccc([N+](=O)[O-])o2)C(=O)N1", "outcome": "inactive"}
{"smiles": "Cc1cc(OI)c(C(C)C)cc1-c1cc(C(C)C)c(OI)cc1C", "outcome": "inactive"}
{"smiles": "CCC[C@@]1(CCc2ccccc2)CC(O)=C([C@H](CC)c2cccc(NS(=O)(=O)c3ccc(C(F)(F)F)cn3)c2)C(=O)O1", "outcome": "inactive"}
{"smiles": "Cc1ccc(S(=O)(=O)NC(=O)NC2CCCCC2)cc1", "outcome": "inactive"}
{"smiles": "Nc1cc(=O)[nH]c(N)n1", "outcome": "inactive"}
{"smiles": "O=C(O)CSCC(=O)NC1CCSC1=O", "note": "(configuration not stated)", "outcome": "inactive"}
{"smiles": "NCCCNCCSP(=O)(O)O", "outcome": "inactive [at 9.27 µM]"}
{"smiles": "OC[C@H]1O[C@H](O[C@]2(CCl)O[C@H](CCl)[C@@H](O)[C@@H]2O)[C@H](O)[C@@H](O)[C@H]1Cl", "outcome": "inactive"}
{"smiles": "NC(=O)N1c2ccccc2C=Cc2ccccc21", "outcome": "inactive"}
{"smiles": "COc1ccc(C(=O)c2ccccc2O)c(O)c1", "outcome": "inactive"}
{"smiles": "CCNC(=O)[C@@H]1CCCN1C(=O)[C@H](CCCN=C(N)N)NC(=O)[C@H](CC(C)C)NC(=O)CNC(=O)[C@H](Cc1ccc(O)cc1)NC(=O)[C@H](CO)NC(=O)[C@H](Cc1c[nH]c2ccccc12)NC(=O)[C@H](Cc1cnc[nH]1)NC(=O)[C@@H]1CCC(=O)N1", "note": "(HELM PEPTIDE1{[Glp].H.W.S.Y.G.L.R.P.[CCN[*:1]]}$$$$V2.0)", "outcome": "inactive"}
{"smiles": "COC(=O)CCCCC(CCSS/C(CCO)=C(\\C)N(C=O)Cc1cnc(C)nc1N)SC(C)=O", "note": "(configuration not stated)", "outcome": "inactive"}
{"smiles": "COc1ccc(C(=O)NCc2ccc(OCCN(C)C)cc2)cc1OC", "outcome": "inactive"}
{"smiles": "CCOC(=O)C1=C(C)NC(C)=C(C(=O)OC)C1c1cccc([N+](=O)[O-])c1", "note": "(configuration not stated)", "outcome": "inactive"}
{"smiles": "COc1ccccc1OCC(O)CO", "note": "(configuration not stated)", "outcome": "inactive"}
{"smiles": "CC(=O)[C@H]1CC[C@H]2[C@@H]3C[C@H](C)C4=CC(=O)CC[C@]4(C)[C@H]3[C@@H](O)C[C@]12C", "outcome": "inactive"}
{"smiles": "Cc1cc(C(C#N)c2ccc(Cl)cc2)c(Cl)cc1NC(=O)c1cc(I)cc(I)c1O", "note": "(configuration not stated)", "outcome": "inactive"}
{"smiles": "CC(C)c1ccc2oc3nc(N)c(C(=O)O)cc3c(=O)c2c1", "outcome": "inactive"}
{"smiles": "O=P(O)(O)C(O)(Cn1ccnc1)P(=O)(O)O", "outcome": "inactive [at 17.4 µM]"}
{"smiles": "Cc1cc(CC(=O)O)c(C)n1-c1ccc(Cl)cc1", "outcome": "inactive"}
{"smiles": "CCCCCCCC/C=C/C(=O)O", "outcome": "inactive"}
{"smiles": "CC(=O)CC(c1ccccc1)c1c(O)c2ccccc2oc1=O", "note": "(configuration not stated)", "outcome": "inactive"}
{"smiles": "CCOC(=O)O[C@]1(C(=O)OCCl)CC[C@H]2[C@@H]3CCC4=CC(=O)C=C[C@]4(C)[C@H]3[C@@H](O)C[C@@]21C", "outcome": "inactive"}
{"smiles": "C[C@](N)(Cc1ccc(O)cc1)C(=O)O", "outcome": "inactive [at 4.96 µM]"}
